Results from PubChem BioAssay (NCATS).
Results filed as inconclusive are left out. The source made the active and inactive calls. The call rests on the fitted dose curve; in most records, active means well fitted curve in the direction sought with a large enough effect; inconclusive means small, poorly fitted or top-dose-only effect, or another doubt; inactive means no such curve, though single readings can be large; an effect the other way counts as inactive or inconclusive.

Tests used:
[1] = NS1 protein of Zika virus - qHTS assay to identify small molecule inhibitors in human HEK 293 cells (AID 1347053); further: series mostly up to about 46 µM; nearly all actives have a fitted effect of over 55% in size
In short: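 Read-out is a two-antibody TR-FRET for ZIKV NS1, normalized between uninfected cells and infected cells. Compound added 1 h before MR766 infection at MOI 0.5; human HEK 293 cells incubated 24 h, 37 C.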

[2] = qHTS of pediatric cancer cell lines to identify multiple opportunities for drug repurposing: Primary screen for TC32 cells (AID 1347089); further: nearly all actives have a fitted effect of over 60% in size
In short: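 A viability screen of TC32 cells was run over 48 h, with primary MIPE doses spanning 0.78 nM–46 µM and NPC doses 0.59 nM–46 µM. ATP luminescence (CellTiter-Glo) served as the read-out.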

[3] = qHTS of pediatric cancer cell lines to identify multiple opportunities for drug repurposing: Primary screen for DAOY cells (AID 1347090); further: series mostly up to about 46 µM; nearly all actives have a fitted effect of over 55% in size
In short: (§1)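 Eight- or eleven-point concentration series, 48 h treatment at 37 degrees C in growth media; readout CellTiter-Glo luminescence. Potency and efficacy were taken from the concentration-response curves.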

[4] = qHTS of pediatric cancer cell lines to identify multiple opportunities for drug repurposing: Primary screen for SJ-GBM2 cells (AID 1347091)
In short: as §1

[5] = qHTS of pediatric cancer cell lines to identify multiple opportunities for drug repurposing: Primary screen for A673 cells (AID 1347092); further: nearly all actives have a fitted effect of over 45% in size
In short: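 Titration-based qHTS on A673 cells: MIPE compounds spanned 11 points (0.78 nM to 46 µM final), NPC compounds 8 points (0.59 nM to 46 µM final). Viability after 48 h was measured by ATP luminescence.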

[6] = qHTS of pediatric cancer cell lines to identify multiple opportunities for drug repurposing: Primary screen for SK-N-MC cells (AID 1347093); further: series mostly up to about 46 µM
In short: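 Metabolically active cells were quantified by ATP-dependent luminescence (CellTiter-Glo, 15 min at room temperature) following 48 h treatment. Cells had been plated at 500-1,000 per well and settled for 5 h beforehand.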

[7] = qHTS of pediatric cancer cell lines to identify multiple opportunities for drug repurposing: Primary screen for BT-37 cells (AID 1347094); further: series mostly up to about 57 µM
In short: (§2)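 Quantitative HTS format: each compound titrated (MIPE 11 points from 0.78 nM, NPC 8 points from 0.59 nM) onto cells plated 5 hours earlier. After 48 h at 37 degrees C, CellTiter-Glo luminescence was recorded.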

[8] = qHTS of pediatric cancer cell lines to identify multiple opportunities for drug repurposing: Primary screen for NB-EBc1 cells (AID 1347095)
In short: as §2

[9] = qHTS of pediatric cancer cell lines to identify multiple opportunities for drug repurposing: Primary screen for Saos-2 cells (AID 1347097); further: nearly all actives have a fitted effect of over 40% in size
In short: as §2

[10] = qHTS of pediatric cancer cell lines to identify multiple opportunities for drug repurposing: Primary screen for SK-N-SH cells (AID 1347098);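 further: DMSO served as neutral control and bortezomib at 2.3 µM as positive control; nearly all actives have a fitted effect of over 65% in size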
In short: (§3)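 Cells (500-1,000/well) rested 5 h, then received compounds for 48 h; metabolically active cells were measured by CellTiter-Glo luminescence. Final concentrations spanned up to 46 µM (MIPE, 11-point) or 0.59 nM-46 µM (NPC, 8-point) in primary screens, 11-point in follow-ups.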

[11] = qHTS of pediatric cancer cell lines to identify multiple opportunities for drug repurposing: Primary screen for NB1643 cells (AID 1347099); further: nearly all actives have a fitted effect of over 50% in size
In short: as §2

[12] = qHTS of pediatric cancer cell lines to identify multiple opportunities for drug repurposing: Primary screen for LAN-5 cells (AID 1347100)
In short: (§4)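 Cells (500-1,000/well) in growth media were settled 5 h at 37 degrees C, then given compounds for 48 h. Viability was read as CellTiter-Glo luminescence. Primary runs used MIPE at 11 points (0.78 nM-46 µM) and NPC at 8 points (0.59 nM-46 µM); follow-ups used 11 points.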

[13] = qHTS of pediatric cancer cell lines to identify multiple opportunities for drug repurposing: Primary screen for BT-12 cells (AID 1347101); further: nearly all actives have a fitted effect of over 25% in size
In short: as §3

[14] = qHTS of pediatric cancer cell lines to identify multiple opportunities for drug repurposing: Primary screen for Rh18 cells (AID 1347102); further: nearly all actives have a fitted effect of over 65% in size
In short: as §4

[15] = qHTS of pediatric cancer cell lines to identify multiple opportunities for drug repurposing: Primary screen for OHS-50 cells (AID 1347103); further: nearly all actives have a fitted effect of over 40% in size
In short: as §3

[16] = qHTS of pediatric cancer cell lines to identify multiple opportunities for drug repurposing: Primary screen for U-2 OS cells (AID 1347096); further: nearly all actives have a fitted effect of over 50% in size
In short: as §4

Measured: Potency

CC(=O)Nc1c(I)c(NC(C)=O)c(I)c(C(=O)O)c1I
not listed: [16]
inactive: all other assays above

O=C1CC2(CCCC2)CC(=O)N1
not listed: [9] | [12]
inactive: all other assays above

CC(=O)CC/C=C(\C)CC/C=C(\C)CC/C=C(\C)CCC=C(C)C
not listed: [9]
inactive: all other assays above

CCOc1ccccc1OCC1CNCCO1 (stereo unspecified)
not listed: [9]
inactive: all other assays above

CC(C)NC(=O)c1ccc(C=O)cc1
not listed: [16]
inactive: all other assays above

COCCc1ccccn1
not listed: [9]
inactive: all other assays above

COC(=O)/C=C(/C)N
not listed: [9]
inactive: all other assays above

Cc1ccc(/C=N/n2c(-c3ccccc3)csc2=S)cc1
not listed: [13] | [14] | [15] | [16]
inactive: all other assays above

OCCCc1ccccc1
not listed: [9]
inactive: all other assays above

O=C(O)Cn1c(=O)n(Cc2ccc(Br)cc2F)c(=O)c2ccc(Cl)cc21
not listed: [14] | [15] | [16]
inactive: all other assays above

CN1[C@@H]2CC[C@H]1CC(NC(=O)n1c(=O)[nH]c3ccccc31)C2 (stereo partly specified)
not listed: [16]
inactive: all other assays above

CC(=O)N(CC(=O)N(C)C)c1ccccc1
not listed: [9]
inactive: all other assays above

CC(COc1ccccc1)NN (stereo unspecified)
not listed: [9]
inactive: all other assays above

CN1C(=O)c2ccccc2C1=O
not listed: [16]
inactive: all other assays above

COC(=O)c1ccc(NC(C)=O)cc1OC
not listed: [9]
inactive: all other assays above

CCCCC(=O)OCC(=O)[C@H]1[C@H](C)C[C@H]2[C@@H]3C[C@H](F)C4=CC(=O)C=C[C@]4(C)[C@@]3(F)[C@@H](O)C[C@@]21C
not listed: [15] | [16]
inactive: all other assays above

CC(CC(C#N)(c1ccccc1)C(C)C)N(C)C (stereo unspecified)
not listed: [9]
inactive: all other assays above

O=C(O)c1ccc(OCCN2CCCCC2)cc1
not listed: [16]
inactive: all other assays above

CCN(CC)CC(=O)OCC(=O)[C@@]1(O)CC[C@H]2[C@@H]3CCC4=CC(=O)CC[C@]4(C)[C@H]3[C@@H](O)C[C@@]21C
not listed: [9]
inactive: all other assays above

C/C(=N/NC(=O)c1ccncc1)C(=O)O
not listed: [16]
inactive: all other assays above

CCOC(=O)CN1CCCC1=O
not listed: [9] | [12]
inactive: all other assays above

C[C@H]1C[C@H](O)c2ccsc2S1(=O)=O
not listed: [9]
inactive: all other assays above

NC(=O)NS(=O)(=O)c1ccc(Cl)cc1
not listed: [16]
inactive: all other assays above

CC(CCc1ccc2c(c1)OCO2)NN (stereo unspecified)
not listed: [9]
inactive: all other assays above

O=C1NC(c2ccccc2)(c2ccccc2)C(=O)N1COP(=O)(O)O
not listed: [9] | [14]
inactive: all other assays above

CC(C)C(=O)Nc1cccc(C2CN3CCSC3=N2)c1 (stereo unspecified)
not listed: [9] | [14]
inactive: all other assays above

C[C@]12CCC(=O)C=C1CC[C@@H]1[C@@H]2[C@@H](O)C[C@@]2(C)[C@H]1CC[C@]2(O)C(=O)COC(=O)CCC(=O)O
not listed: [9] | [11]
inactive: all other assays above

C[C@@H]1CCC[C@H](C)N1CCCC(O)(c1ccccc1)c1ccccn1 (stereo partly specified)
not listed: [9]
inactive: all other assays above

Cc1nc(C2CCCCC2)c(-c2ccc(S(N)(=O)=O)c(F)c2)o1
not listed: [9] | [10] | [13] | [15]
inactive: all other assays above

COC(=O)c1cc(Cl)c(NC(C)=O)cc1OC
not listed: [9]
inactive: all other assays above

CCN(CC)CC(=O)Nc1c(C)cccc1C(=O)OC
not listed: [9]
inactive: all other assays above

CC(=O)N1CCN(c2ccc(O)cc2)CC1
not listed: [7]
inactive: all other assays above

CCN1C(=O)c2ccccc2C1Nc1ccc(OCCN2CCCCC2)cc1 (stereo unspecified)
not listed: [8]
inactive: all other assays above

CC(C)C(C)(C)C(C)(C)C(C)(C)S
not listed: [6]
inactive: all other assays above
